In PubChem BioAssay AID651605 (National Center for Advancing Translational Sciences (NCATS), 2012):
Results filed as inconclusive are left out. Calls of active or inactive are those of the source. Calls come from the whole dose curve; as a rule, active = well fitted inhibition curve with a large enough effect; inconclusive = small, poorly fitted or top-dose-only effect; inactive = flat fitted curve, though single readings scatter.

These compounds were tested against Ubiquitin carboxyl-terminal hydrolase 1 (Homo sapiens) (UniProt O94782) (assay: Inhibitors of USP1/UAF1: SAR in Primary Assay). Conditions: Recombinant USP1/UAF1, Ub-Rhodamine cleavage fluorescence; series mostly up to 57.1 µM; activity change, negative = inhibition: at the top concentration.
Sequence of Ubiquitin carboxyl-terminal hydrolase 1 (Homo sapiens) (O94782 whole entry, looked up): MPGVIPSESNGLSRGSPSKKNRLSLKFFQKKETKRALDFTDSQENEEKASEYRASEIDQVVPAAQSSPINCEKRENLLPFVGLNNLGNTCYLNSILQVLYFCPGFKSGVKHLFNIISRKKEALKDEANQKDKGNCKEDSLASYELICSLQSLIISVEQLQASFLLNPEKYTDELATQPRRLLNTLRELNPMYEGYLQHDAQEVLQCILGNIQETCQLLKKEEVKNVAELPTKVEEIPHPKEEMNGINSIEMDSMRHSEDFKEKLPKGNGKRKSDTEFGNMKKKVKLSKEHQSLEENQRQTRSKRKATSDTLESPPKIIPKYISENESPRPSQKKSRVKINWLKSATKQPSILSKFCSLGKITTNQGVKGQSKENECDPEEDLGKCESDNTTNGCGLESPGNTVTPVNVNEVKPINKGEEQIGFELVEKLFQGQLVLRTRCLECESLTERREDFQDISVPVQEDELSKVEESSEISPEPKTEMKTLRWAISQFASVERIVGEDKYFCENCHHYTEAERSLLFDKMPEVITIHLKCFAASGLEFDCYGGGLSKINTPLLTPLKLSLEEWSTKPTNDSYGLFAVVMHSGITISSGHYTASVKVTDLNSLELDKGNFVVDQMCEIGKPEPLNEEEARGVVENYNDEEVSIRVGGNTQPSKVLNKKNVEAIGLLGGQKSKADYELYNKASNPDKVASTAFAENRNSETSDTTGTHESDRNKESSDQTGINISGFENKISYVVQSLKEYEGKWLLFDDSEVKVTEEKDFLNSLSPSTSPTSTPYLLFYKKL
Excerpt: Deubiquitinating enzymes (DUBs) are a class of enzymes that can cleave isopeptide bond formed between the C-terminal carboxylate of ubiquitin and a lysine side-chain amino group on the target protein. Among them, ubiquitin specific proteases (USPs) constitute the largest DUB family. Human USPs are emerging as promising targets for pharmacological intervention because of their connection to a number of human diseases, including prostate, colon and breast cancer (1, 2), pediatric acute lymphoblastic leukemia (3), and familial cylindromatosis (4). The advantage of inhibiting USPs lies in the potential specificity of therapeutic intervention that can lead to better efficacy and reduce nonspecific side effects. In a collaboration between the University of Delaware and the NIH Chemical Genomics Center, a high-throughput screen assay was developed to screen for USP1/UAF1 inhibitors (5). This assay was used to test the analogs that were synthesized based on SAR around the original hit. NIH Chemical Genomics Center [NCGC] NIH Molecular Libraries Probe Centers Network [MLPCN] MLPCN Grant: DA030552-01 Assay Submitter (PI): Zhihao Zhuang, University of Delaware 1. Priolo, C., et al. (2006) The isopeptidase USP2a protects human prostate cancer from apoptosis. Cancer Res 66, 8625-8632 2. Popov, N., et al. (2007) The ubiquitin-specific protease USP28 is required for MYC stability. Nat Cell Biol 9, 765-774 3. De Pitta, C., et al. (2005) A leukemia-enriched cDNA microarray platform identifies new transcripts with relevance to the biology of pediatric acute lymphoblastic leukemia. Haematologica 90, 890-898 4. Kovalenko, A., et al. (2003) The tumour suppressor CYLD negatively regulates NF-kappaB signalling by deubiquitination. Nature 424, 801-805 5. Chen, J., et al. (2011) Selective and cell-active inhibitors of the USP1/ UAF1 deubiquitinase complex reverse cisplatin resistance in non-small cell lung cancer cells. Chem Bio 18(11):1390-400.
3 microliters of reagents (buffer in columns 3 and 4 as negative control and 1nM USP1/UAF1 complex in columns 1, 2, and 5-48) are dispensed into Greiner black solid bottom 1536-well assay plates. Compounds are then transferred via Kalypsys pin tool equipped with 1536-pin array (10nl slotted pins, V&P Scientific, San Diego, CA). Following an incubation step of 15 min at room temperature, 1ul of Ub-Rho substrate (150nM final concentration) is added to initiate the reaction. The plates are immediately centrifuged at 1000 rpm for 15 seconds, and subsequently transferred to a ViewLux high-throughput CCD imager (PerkinElmer) wherein kinetic measurements of fluorescence are acquired using 480 nm excitation/540 nm emission filter set (6 reads every 60 seconds, see Table 1). All reagents are diluted in an assay buffer consisting of 50mM HEPES (pH 7.8), 0.5mM EDTA, 0.1 mg/ml BSA, 1mM TCEP, and 0.01% Tween-20.
With `CCc1ccccc1-c1nc(NCc2ccc(-c3cccnc3)cc2)c2ccccc2n1` the Potency was 607 nM (active).
With `Cc1cnc(-c2ccccc2C2COC2)nc1NCC1CCN(c2cccnc2)CC1` the “activity change, negative = inhibition” value was -6.08% (inactive).
With `CC(C)c1ccccc1-c1nc(NCC2CCN(c3cccnc3)CC2)c2ccccc2n1` the Potency was 85.7 nM (active).
With `Cc1cnc(-c2ccccc2C(C)C)nc1NCc1ccc(-c2nn[nH]n2)cc1` the Potency was 3830 nM (active).
`Cc1cnc(-c2ccccc2C(C)C)nc1NCc1ccc(-c2ccnc(C(F)(F)F)c2)cc1` was tested, and the Potency was 383 nM (active).
`Nc1nc(NCc2ccc(-c3cccnc3)cc2)c2ccccc2n1` was tested, and the “activity change, negative = inhibition” value was -16.9% (inactive).
`Cc1cnc(-c2ccccc2C(C)C)nc1NCc1ccc(-c2cn[nH]n2)cc1` was tested, and the Potency was 242 nM (active).
`COc1ccccc1-c1nc(NCc2ccc(-c3cccnc3)cc2)c2ccccc2n1` was tested, and the Potency was 681 nM (active).
With `FC(F)c1ccccc1-c1nc(NCc2ccc(-c3cccnc3)cc2)c2ccccc2n1` the Potency was 1360 nM (active).
`Cc1cnc(-c2ccccc2C(C)C)nc1NCC1CCN(c2cccnc2)C1` (stereo unspecified) was tested, and the Potency was 429 nM (active).
With `Cc1nc(-c2ccccc2C(C)C)nc(NCc2ccc(-c3cccnc3)cc2)c1C` the Potency was 136 nM (active).
In the case of `Cc1cnc(-c2ccccc2C(C)C)nc1N(C)Cc1ccc(-c2cccnc2)cc1`, the Potency is reported as 681 nM (active).
For `Cc1cnc(-c2ccccc2C(C)O)nc1NCC1CCN(c2cccnc2)CC1` (stereo unspecified), the Potency was 2410 nM (active).
With `Cc1cnc(-c2ccccc2C(C)C)nc1NCc1ccc(C#N)cc1` the Potency was 482 nM (active).
For `CC(C)c1ccccc1-c1nc(NCc2ccc(-c3cccnc3)cc2)c2ccccc2n1`, the Potency was 152 nM (active).
With `CC(C)c1ccccc1-c1ncc(F)c(NCc2ccc(-c3cccnc3)cc2)n1` the Potency was 60.7 nM (active).
With `CC(C)c1ccccc1-c1ncc(N(C)C)c(NCc2ccc(-c3cccnc3)cc2)n1` the Potency was 152 nM (active).
In the case of `c1cncc(-c2ccc(CNc3nc(N4CCOCC4)nc4ccccc34)cc2)c1`, the “activity change, negative = inhibition” value is reported as -18.2% (inactive).
`Cc1cnc(-c2ccccc2N(C)C)nc1NCc1ccc(-c2cccnc2)cc1` was tested, and the Potency was 429 nM (active).
For `Cc1cnc(-c2ccccc2C2CC2)nc1NCc1ccc(-c2cccnc2)cc1`, the Potency was 341 nM (active).
With `Fc1cc(Cl)cc(-c2ccc(CNc3nc(-c4ccccc4C(F)(F)F)nc4ccccc34)cc2)c1` the Potency was 2410 nM (active).
With `FC(F)(F)c1ccccc1-c1nc(NCc2ccc(-c3cccnc3)cc2)c2[nH]cnc2n1` the Potency was 607 nM (active).
In the case of `Cc1ccc(-c2ccc(CNc3nc(-c4ccccc4C(C)C)ncc3F)cc2)cn1`, the Potency is reported as 76.4 nM (active).
For `FC(F)(F)c1cccc(-c2nc(NCc3ccc(-c4ccnc(C(F)(F)F)c4)cc3)c3ccccc3n2)c1`, the “activity change, negative = inhibition” value was -0.42% (inactive).
For `Cc1cnc(-c2ccccc2CO)nc1NCc1ccc(-c2cccnc2)cc1`, the Potency was 8570 nM (active).
With `CC(C)c1ccccc1-c1nc(NCc2ccc(-c3cccnc3)cc2)c2[nH]cnc2n1` the Potency was 121 nM (active).
`Cc1cnc(-c2ccccc2C(C)O)nc1NCc1ccc(-c2cccnc2)cc1` (stereo unspecified) was tested, and the Potency was 1360 nM (active).
In the case of `FC(F)(F)c1ccccc1-c1nccc(NCc2ccc(-c3cccnc3)cc2)n1`, the Potency is reported as 541 nM (active).
`CC(C)c1ccccc1-c1nc2c(c(NCc3ccc(-c4cccnc4)cc3)n1)CNC2` was tested, and the Potency was 1520 nM (active).
With `CC(C)c1ccccc1-c1nc2c(c(NCc3ccc(-c4cccnc4)cc3)n1)CCNC2` the Potency was 482 nM (active).
In the case of `CC(C)c1ccccc1-c1nc(NCc2ccc(-c3cccnc3)cc2)c2ccsc2n1`, the Potency is reported as 242 nM (active).
